# Source: the supplement of paper PMC8728848
# The sample as a whole holds a higher share of the strongest signals than the screen did.
# B1: CLEC5A (Homo sapiens), Q9NY25 (protein)
# chain: MNWHMIISGLIVVVLKVVGMTLFLLYFPQIFNKSNDGFTTTRSYGTVSQIFGSSSPSPNGFITTRSYGTVCPKDWEFYQARCFFLSTSESSWNESRDFCKGKGSTLAIVNTPEKLKFLQDITDAEKYFIGLIYHREEKRWRWINNSVFNGNVTNQNQNFNCATIGLTKTFDAASCDISYRRICEKNAK
# Legend:
# Test in all cases: glycan array binding signal (z-score within array); higher = stronger binding
# Conditions in all cases: glycan notation: IUPAC condensed, linker removed
# [1] = biological target: 4d8dNeu5Ac(a2-3)Gal(b1-4)Glc
# Summary of the method: (§1)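 Columns mapping to the same glycan were averaged after glycan names were converted to IUPAC-condensed notation. The data come from 3228 arrays in the Consortium for Functional Glycomics database, limited to those with an available protein sequence. Binding is reported as a within-array Z-score averaged across arrays of one protein sequence and across linkers.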
# [2] = biological target: 4dNeu5Ac(a2-3)Gal(b1-4)Glc
# Summary of the method: as §1
# [3] = biological target: Fuc(a1-2)Gal(b1-3)GlcNAc(b1-2)Man(a1-3)[Fuc(a1-2)Gal(b1-3)GlcNAc(b1-2)Man(a1-6)]Man(b1-4)GlcNAc(b1-4)GlcNAc
# Summary of the method: as §1
# [4] = biological target: Fuc(a1-2)Gal(b1-3)[Fuc(a1-4)]GlcNAc(b1-2)Man(a1-3)[Fuc(a1-2)Gal(b1-3)[Fuc(a1-4)]GlcNAc(b1-2)Man(a1-3)]Man(b1-4)GlcNAc(b1-4)GlcNAc
# Summary of the method: as §1
# [5] = biological target: Fuc(a1-2)[Gal(a1-3)]Gal(b1-3)GlcNAc
# Summary of the method: as §1
# [6] = biological target: Fuc(a1-2)[Gal(a1-3)]Gal(b1-4)GlcNAc(b1-3)[Fuc(a1-2)[Gal(a1-3)]Gal(b1-4)GlcNAc(b1-6)]GalNAc
# Summary of the method: as §1
# [7] = biological target: Fuc(a1-2)[GalNAc(a1-3)]Gal(b1-4)GlcNAc(b1-2)Man(a1-3)[Fuc(a1-2)[GalNAc(a1-3)]Gal(b1-4)GlcNAc(b1-2)Man(a1-6)]Man(b1-4)GlcNAc(b1-4)[Fuc(a1-6)]GlcNAc
# Summary of the method: as §1
# [8] = biological target: Fuc(a1-2)[GalNAc(a1-3)]Gal(b1-4)GlcNAc(b1-3)Gal(b1-4)GlcNAc
# Summary of the method: as §1
# [9] = biological target: Fuc(a1-2)[GalNAc(a1-3)]Gal(b1-4)[Fuc(a1-3)]GlcNAc(b1-3)GalNAc
# Summary of the method: as §1
# [10] = biological target: Fuc(a1-3)[Gal(b1-4)]GlcNAc(b1-3)[Fuc(a1-2)]Gal(b1-4)Glc
# Summary of the method: as §1
# Fuc(a1-4)GlcNAc = biological target: Fuc(a1-4)GlcNAc
# Summary of the method: as §1
# [11] = biological target: Gal(b1-3)Gal(b1-4)GlcNAc(b1-2)Man(a1-3)[Gal(b1-3)Gal(b1-4)GlcNAc(b1-2)Man(a1-6)]Man(b1-4)GlcNAc(b1-4)GlcNAc
# Summary of the method: as §1
# [12] = biological target: Gal(b1-3)GlcNAc(a1-6)Gal(b1-4)GlcNAc
# Summary of the method: as §1
# [13] = biological target: Gal(b1-3)GlcNAc(b1-3)Gal(b1-4)Glc
# Summary of the method: as §1
# [14] = biological target: Gal(b1-3)GlcNAc(b1-3)Gal(b1-4)[Fuc(a1-3)]GlcNAc(b1-6)[Gal(b1-3)GlcNAc(b1-3)]Gal(b1-4)Glc
# Summary of the method: as §1
# [15] = biological target: Gal(b1-3)[Fuc(a1-4)]GlcNAc(b1-2)Man(a1-3)[Gal(b1-3)[Fuc(a1-4)]GlcNAc(b1-2)Man(a1-6)]Man(b1-4)GlcNAc(b1-4)GlcNAc
# Summary of the method: as §1
# [16] = biological target: Gal(b1-3)[Fuc(a1-4)]GlcNAc(b1-3)Gal(b1-4)[Fuc(a1-3)]GlcNAc
# Summary of the method: as §1
# [17] = biological target: Gal(b1-3)[Fuc(a1-4)]GlcNAc(b1-3)Gal(b1-4)[Fuc(a1-3)]GlcNAc(b1-6)[Gal(b1-3)[Fuc(a1-4)]GlcNAc(b1-3)]Gal(b1-4)Glc
# Summary of the method: as §1
# [18] = biological target: Gal(b1-3)[Neu5Ac(a2-6)]GalNAc
# Summary of the method: as §1
# Gal(b1-4)Glc = biological target: Gal(b1-4)Glc
# Summary of the method: as §1
# [19] = biological target: Gal(b1-4)GlcNAc(b1-2)Man(a1-6)[GlcNAc(b1-2)Man(a1-3)]Man(b1-4)GlcNAc(b1-4)[Fuc(a1-6)]GlcNAc
# Summary of the method: as §1
# [20] = biological target: Gal(b1-4)GlcNAc(b1-2)Man(a1-6)[Man(a1-3)]Man(b1-4)GlcNAc(b1-4)[Fuc(a1-6)]GlcNAc
# Summary of the method: as §1
# [21] = biological target: Gal(b1-4)GlcNAc(b1-3)Gal(b1-4)GlcNAc(b1-2)Man(a1-3)[Gal(b1-4)GlcNAc(b1-3)Gal(b1-4)GlcNAc(b1-2)Man(a1-6)]Man(b1-4)GlcNAc(b1-4)[Fuc(a1-6)]GlcNAc
# Summary of the method: as §1
# [22] = biological target: Gal(b1-4)GlcNAc(b1-3)Gal(b1-4)GlcNAc(b1-3)Gal(b1-4)GlcNAc
# Summary of the method: as §1
# [23] = biological target: Gal(b1-4)GlcNAc(b1-3)Gal(b1-4)GlcNAc(b1-3)Gal(b1-4)GlcNAc(b1-3)Gal(b1-4)GlcNAc(b1-2)Man(a1-3)[Gal(b1-4)GlcNAc(b1-3)Gal(b1-4)GlcNAc(b1-3)Gal(b1-4)GlcNAc(b1-3)Gal(b1-4)GlcNAc(b1-2)Man(a1-6)]Man(b1-4)GlcNAc(b1-4)[Fuc(a1-6)]GlcNAc
# Summary of the method: as §1
# [24] = biological target: Gal(b1-4)GlcNAc(b1-3)Gal(b1-4)GlcNAc(b1-3)Gal(b1-4)GlcNAc(b1-3)Gal(b1-4)GlcNAc(b1-3)Gal(b1-4)GlcNAc(b1-2)[Gal(b1-4)GlcNAc(b1-3)Gal(b1-4)GlcNAc(b1-3)Gal(b1-4)GlcNAc(b1-3)Gal(b1-4)GlcNAc(b1-3)Gal(b1-4)GlcNAc(b1-6)]Man(a1-6)[Gal(b1-4)GlcNAc(b1-3)Gal(b1-4)GlcNAc(b1-3)Gal(b1-4)GlcNAc(b1-3)Gal(b1-4)GlcNAc(b1-3)Gal(b1-4)GlcNAc(b1-2)Man(a1-3)]Man(b1-4)GlcNAc(b1-4)[Fuc(a1-6)]GlcNAc
# Summary of the method: as §1
# [25] = biological target: Gal(b1-4)GlcNAc(b1-3)[Fuc(a1-3)GlcNAc(b1-6)]Gal(b1-4)Glc
# Summary of the method: as §1
# [26] = biological target: Gal(b1-4)GlcNAc(b1-3)[Fuc(a1-3)[Gal(b1-4)]GlcNAc(b1-6)]Gal(b1-4)Glc
# Summary of the method: as §1
# [27] = biological target: Gal(b1-4)GlcNAc(b1-6)[Gal(b1-3)]GalNAc
# Summary of the method: as §1
# [28] = biological target: Gal3S(b1-3)[Fuc(a1-4)]GlcNAc
# Summary of the method: as §1
# [29] = biological target: GalNAc(a1-3)GalNAc(a1-3)Gal(a1-4)Gal(b1-4)GlcNAc
# Summary of the method: as §1
# GalNAc(b1-4)Gal(b1-4)Glc = biological target: GalNAc(b1-4)Gal(b1-4)Glc
# Summary of the method: as §1
# GalNAc(b1-4)GlcNAc = biological target: GalNAc(b1-4)GlcNAc
# Summary of the method: as §1
# [30] = biological target: GalNAc(b1-4)GlcNAc(b1-3)GalNAc(b1-4)GlcNAc
# Summary of the method: as §1
# GalNAc3S(b1-4)GlcNAc = biological target: GalNAc3S(b1-4)GlcNAc
# Summary of the method: as §1
# [31] = biological target: Glc(a1-3)Glc(a1-3)Man(a1-2)Man(a1-2)Man(a1-3)[Man(a1-3)[Man(a1-6)]Man(a1-6)]Man(b1-4)GlcNAc
# Summary of the method: as §1
# [32] = biological target: Glc(a1-4)Glc(a1-4)Glc(a1-4)Glc(a1-4)Glc(a1-4)Glc
# Summary of the method: as §1
# Glc(a1-6)Glc = biological target: Glc(a1-6)Glc
# Summary of the method: as §1
binder,measurement,setting,value
B1,glycan array binding signal (z-score),[1],-0.32
same,glycan array binding signal (z-score),[2],-0.32
same,glycan array binding signal (z-score),[3],0.119
same,glycan array binding signal (z-score),[4],0.282
same,glycan array binding signal (z-score),[5],-0.016
same,glycan array binding signal (z-score),[6],2
same,glycan array binding signal (z-score),[7],0.189
same,glycan array binding signal (z-score),[8],0.56
same,glycan array binding signal (z-score),[9],2.38
same,glycan array binding signal (z-score),[10],-0.32
same,glycan array binding signal (z-score),Fuc(a1-4)GlcNAc,11.1
same,glycan array binding signal (z-score),[11],2.62
same,glycan array binding signal (z-score),[12],-0.327
same,glycan array binding signal (z-score),[13],-0.282
same,glycan array binding signal (z-score),[14],-0.154
same,glycan array binding signal (z-score),[15],1.69
same,glycan array binding signal (z-score),[16],-0.037
same,glycan array binding signal (z-score),[17],-0.32
same,glycan array binding signal (z-score),[18],-0.023
same,glycan array binding signal (z-score),Gal(b1-4)Glc,-0.243
same,glycan array binding signal (z-score),[19],-0.031
same,glycan array binding signal (z-score),[20],4.98
same,glycan array binding signal (z-score),[21],0.05
same,glycan array binding signal (z-score),[22],0.076
same,glycan array binding signal (z-score),[23],1.88
same,glycan array binding signal (z-score),[24],0.25
same,glycan array binding signal (z-score),[25],-0.199
same,glycan array binding signal (z-score),[26],-0.031
same,glycan array binding signal (z-score),[27],-0.196
same,glycan array binding signal (z-score),[28],0.015
same,glycan array binding signal (z-score),[29],-0.892
same,glycan array binding signal (z-score),GalNAc(b1-4)Gal(b1-4)Glc,-0.144
same,glycan array binding signal (z-score),GalNAc(b1-4)GlcNAc,-0.135
same,glycan array binding signal (z-score),[30],-0.136
same,glycan array binding signal (z-score),GalNAc3S(b1-4)GlcNAc,-0.162
same,glycan array binding signal (z-score),[31],-0.32
same,glycan array binding signal (z-score),[32],1.32
same,glycan array binding signal (z-score),Glc(a1-6)Glc,1.7
